Hit rate of the full screen: of about 5,500 compounds, about 2,000 (36%) were called active. Not shown: some 18% with an inconclusive outcome. Cut-off read from the data, not from the text of the source: active = normalized growth mostly below about 0.91 (no sharp cut-off); inconclusive = no clear call, values can overlap the other calls; inactive = mostly above about 0.92. This is one part of the list.
Assay: chemical genetic growth profiling, strain panel (AID 1159580);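 note: tested at 20 µM; growth read once vehicle control cultures reached saturation at 30 °C; 1 = growth at the plate median or of vehicle wells; lower values mean less growth of the strain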
Conditions: S. cerevisiae deletion strains, growth OD

Measured: normalized growth

OC(=Cc1nc2ccccc2nc1C=C(O)c1ccc(Cl)cc1)c1ccc(Cl)cc1
inactive: locus YAR019C, strain CDC15, stronger effect = lower value 0.993 | locus YBL105C, strain PKC1, stronger effect = lower value 0.974 | locus YBR135W, strain CKS1, stronger effect = lower value 0.983 | locus YBR136W, strain MEC1, stronger effect = lower value 0.967 | locus YBR160W, strain CDC28, stronger effect = lower value 0.984 | locus YDL017W, strain CDC7, stronger effect = lower value 0.98 | locus YDL028C, strain MPS1, stronger effect = lower value 0.97 | locus YDL101C, strain DUN1, stronger effect = lower value 0.977 | locus YDL108W, strain KIN28, stronger effect = lower value 0.961 | locus YDL132W, strain cdc53, stronger effect = lower value 0.995 | locus YDL214C, strain PRR2, stronger effect = lower value 0.895 | locus YDR052C, strain DBF4, stronger effect = lower value 0.981 | locus YDR054C, strain cdc34, stronger effect = lower value 0.972 | locus YDR226W, strain ADK1, stronger effect = lower value 0.969 | locus YDR477W, strain SNF1, stronger effect = lower value 0.856 | locus YER123W, strain YCK3, stronger effect = lower value 0.85 | locus YER133W, strain GLC7, stronger effect = lower value 0.9 | locus YFL009W, strain cdc4, stronger effect = lower value 0.976 | locus YFL029C, strain CAK1, stronger effect = lower value 0.976 | locus YFR003C, strain YPI1, stronger effect = lower value 0.978 | locus YFR019W, strain FAB1, stronger effect = lower value 0.918 | locus YFR028C, strain CDC14, stronger effect = lower value 0.987 | locus YGR040W, strain KSS1, stronger effect = lower value 0.855 | locus YGR052W, strain FMP48, stronger effect = lower value 0.903 | locus YGR092W, strain DBF2, stronger effect = lower value 0.793 | locus YHR030C, strain SLT2, stronger effect = lower value 0.874 | locus YHR079C, strain IRE1, stronger effect = lower value 0.96 | locus YHR082C, strain KSP1, stronger effect = lower value 0.851 | locus YHR205W, strain SCH9, stronger effect = lower value 0.882 | locus YIL147C, strain SLN1, stronger effect = lower value 0.958 | locus YJL095W, strain BCK1, stronger effect = lower value 0.933 | locus YJL128C, strain PBS2, stronger effect = lower value 0.965 | locus YJL157C, strain FAR1, stronger effect = lower value 0.84 | locus YJR016C, strain ILV3, stronger effect = lower value 0.977 | locus YJR066W, strain TOR1 (second series), stronger effect = lower value 0.852 | locus YJR066W, strain TOR1, stronger effect = lower value 0.889 | locus YKL048C, strain ELM1, stronger effect = lower value 0.868 | locus YKL067W, strain YNK1, stronger effect = lower value 0.871 | locus YKL101W, strain HSL1, stronger effect = lower value 0.8 | locus YKL193C, strain SDS22, stronger effect = lower value 1 | locus YKL203C, strain TOR2, stronger effect = lower value 0.932 | locus YLR113W, strain HOG1, stronger effect = lower value 0.902 | locus YLR133W, strain CKI1, stronger effect = lower value 0.884 | locus YLR403W, strain SFP1, stronger effect = lower value 0.904 | locus YML070W, strain DAK1, stronger effect = lower value 0.855 | locus YMR001C, strain CDC5, stronger effect = lower value 0.992 | locus YMR205C, strain PFK2 (second series), stronger effect = lower value 0.859 | locus YMR277W, strain FCP1, stronger effect = lower value 0.977 | locus YNL006W, strain LST8, stronger effect = lower value 0.982 | locus YNL020C, strain ARK1, stronger effect = lower value 0.851 | locus YNL161W, strain CBK1, stronger effect = lower value 0.983 | locus YNL183C, strain NPR1, stronger effect = lower value 0.921 | locus YNL207W, strain RIO2, stronger effect = lower value 0.966 | locus YNL222W, strain SSU72, stronger effect = lower value 0.982 | locus YNL307C, strain MCK1 (second series), stronger effect = lower value 0.823 | locus YOL078W, strain AVO1, stronger effect = lower value 0.982 | locus YOL136C, strain PFK27, stronger effect = lower value 0.867 | locus YOR061W, strain CKA2, stronger effect = lower value 0.769 | locus YOR119C, strain RIO1, stronger effect = lower value 0.921 | locus YOR231W, strain MKK1, stronger effect = lower value 0.936 | locus YOR329C, strain SCD5, stronger effect = lower value 0.983 | locus YPL031C, strain PHO85, stronger effect = lower value 0.843 | locus YPL153C, strain RAD53, stronger effect = lower value 0.862 | locus YPL204W, strain HRR25, stronger effect = lower value 0.89 | locus YPL209C, strain IPL1, stronger effect = lower value 0.979 | locus YPL256C, strain CLN2, stronger effect = lower value 0.941 | locus YPR025C, strain CCL1, stronger effect = lower value 0.979 | locus YPR106W, strain ISR1, stronger effect = lower value 0.962 | locus YPR111W, strain DBF20, stronger effect = lower value 0.954 | strain NNK1, stronger effect = lower value 0.96 | strain TSCII, stronger effect = lower value 0.989
